# Screening data as filed in PubChem.
# HT1080-NT tox = qHTS for induction of synthetic lethality in tumor cells producing 2HG: qHTS for the HT-1080-NT fibrosarcoma cell line | HT-1080-NT fibrosarcoma viability, CellTiter-Glo ATP luminescence, 48 h | Potency, µM (highest dose often 46.1 µM), actives largely listed as cytotoxic | 1.6% of 360,000 active;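 further: NT is the 2HG producing partner of a matched IDH1 knockdown line; nearly all actives have a fitted effect of over 55% in size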
#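 Fibrosarcoma NT cells, 750 per well in 5% FBS RPMI, were exposed to compound for 48 hours. Viability: CellTiter-Glo luminescence.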
# DT40 TDP1 no CPT = qHTS for Inhibitors of human tyrosyl-DNA phosphodiesterase 1 (TDP1): qHTS in cells in absence of CPT. 15% of 420,000 active. Potency, µM (highest dose often 46.2 µM), usual class: inhibitors. AID 686978, 2013. DT40 Tdp1-/- hTDP1 cells, no CPT, ATP luminescence, 48 h; further: nearly all actives have a fitted effect of over 55% in size
#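 Growth kinetics read by CellTiter-Glo luminescence after ≥48 hr at 37 °C. Cells: DT40 Tdp1-/- stably carrying human TDP1, 400 per well, compound exposure in the absence of CPT (DMSO vehicle).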
# DT40 TDP1 CPT = qHTS for Inhibitors of human tyrosyl-DNA phosphodiesterase 1 (TDP1): qHTS in cells in presence of CPT; chicken DT40 Tdp1-/-;hTDP1 cells + 20 nM CPT, ATP luminescence, 48 h; Potency, µM (series often up to 46.2 µM), hits mostly inhibitors; 12% of 420,000 active; AID 686979, 2013; further: nearly all actives have a fitted effect of over 55% in size
#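 Chicken DT40 Tdp1-/- cells stably complemented with human TDP1 were seeded at 400 cells/well in medium containing 20 nM camptothecin, exposed to pin-transferred compounds, and grown at 37 °C for at least 48 hr. Viability was read as ATP luminescence.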
# IL-1B inflam inh = qHTS for Inhibitors of Inflammasome Signaling: IL-1-beta AlphaLISA Primary Screen; 4.7% of 360,000 active; activity change, % at 57.5 µM; THP-1 LPS/ATP IL-1B secretion, AlphaLISA, 16 h; stronger effect = lower value; in the data active means activity change below about -50%; inconclusive means mostly about -30% to -49%
#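 THP-1 cells pretreated 1 hr with compounds (up to 57.5 uM final), then stimulated with LPS (250 ng/mL final) plus ATP (1.25 mM final); secreted IL-1B measured by AlphaLISA after 16 hr, decreased signal indicating inhibition.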
# HT1080 IDH1KD tx = qHTS for induction of synthetic lethality in tumor cells producing 2HG: qHTS for the HT-1080-IDH1KD cell line; Potency, µM (doses to about 46.1 µM), most hits filed as cytotoxic; 2% of 360,000 active; HT-1080 IDH1 knockdown viability, ATP luminescence, 48 h
#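 In this qHTS, HT-1080 cells depleted of IDH1 are exposed for 48 h at 37 °C to compound titrations. Toxicity is scored from CellTiter-Glo luminescence, with DMSO as full viability and medium alone as none.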
# Hits are given with their value; - = inactive; ? = inconclusive; . = no result given; [ ] = another dose, or the depositor's remark. Sampled rows, rich in hits. Any-hit rate of the full collection: about 19%. Unless noted, the call rests on the fitted dose curve; in most records, active means well fitted curve in the direction sought with a large enough effect; inconclusive means small, poorly fitted or top-dose-only effect, or another doubt; inactive means no such curve, though single readings can be large; an effect the other way counts as inactive or inconclusive.
SMILES,HT1080-NT tox,DT40 TDP1 no CPT,DT40 TDP1 CPT,IL-1B inflam inh,HT1080 IDH1KD tx
Cc1ccc(C)c(OCC(=O)Nc2ccccc2N2CCCC2)c1,-,?,?,-,-
CC(C)(C)C(=O)c1c(N)[nH]c(C(=O)c2ccccc2)c1-c1ccc(C(F)(F)F)cc1,-,23µM,?,-,-
Cc1ccc(S(=O)(=O)c2cn(C)c3cc(N4CCN(c5ccccc5)CC4)c(F)cc3c2=O)cc1,.,7.3µM,?,.,.
CCNC(=O)C1(C)CCCN(C(=O)c2cc(C)n(C(C)(C)C)n2)C1 (stereo not drawn),-,-,7.3µM,-,?
CC1(C)CNC(=O)c2sc(N3CCOCC3)nc2C1,-,21µM,8.2µM,-,-
CC(=O)OCc1ccc(C2=CC(=O)CC(C)(C)C2=O)cc1,-,-,-,-,-
O=C(NCCc1ccccc1)C(=S)N1CCCCC1,-,-,-,-,-
COc1ccc(/C=C(/NC(=O)c2ccc(C)cc2)C(=O)N2CCCC2)cc1OC,-,-,-,-,-
Fc1cccc(F)c1-c1nc(-c2ccncc2)no1,-,-,-,-,-
CCOc1ccc(Oc2c(C)oc3cc(O)ccc3c2=O)cc1,-,-,-,-,-
Nc1nc(Sc2ccc([N+](=O)[O-])cc2[N+](=O)[O-])n[nH]1,-,?,?,-,-
CCCCc1nn2c(=O)cc(COC(=O)c3ccccc3NC(=O)c3cccc(C)c3)nc2s1,.,-,-,.,.
CC(=O)c1c(C)[nH]c(C(=O)CSc2nnc(N)s2)c1C,-,?,?,-,-
C#Cc1cccc(C(=O)NCc2nc(-c3cccc(NC(=O)c4ccccn4)c3)oc2C)c1,.,23µM,?,.,.
O=C1CCc2cc(OCCCCc3nnnn3C3CCCCC3)ccc2N1,-,16.4µM,?,-,-
CCC1(c2ccc(F)cc2)NC(=O)N(CC(=O)N2CCN(S(=O)(=O)c3ccc(C)cc3)CC2)C1=O (stereo not drawn),-,-,-,-,-
O=C(Nc1ccc(Cl)cc1)Nc1ccc2c(c1)OCO2,-,-,-,-,-
C=CCNCCCCOc1cccc(Br)c1,-,-,-,-65,-
CCN(CC)C(=O)C1CCCN(C(=O)c2ccc3nc(-c4cccc(OC)c4)oc3c2)C1 (stereo not drawn),-,11.6µM,23.1µM,-,-
Cn1c(=O)c(Nc2ccc(O)cc2)c2c3c(cccc31)C(=O)c1ccccc1-2,-,2.6µM,3.7µM,?,-
C=CCN1C(=O)C(CC(=O)Nc2ccc(C)cc2)SC1=Nc1c(C)n(C)n(-c2ccccc2)c1=O (stereo not drawn),-,-,-,-,-
O=C(NCc1ccccc1)C1CCN(c2nc(-c3ccccc3)nc3c2CCC3)CC1,-,20.6µM,18.4µM,-,-
O=C(CCN1CCOCC1)Nc1cc(C(=O)Nc2ccc(Cl)cc2)ccc1N1CC2CC(C1)c1cccc(=O)n1C2 (stereo not drawn),-,-,?,-63,-
Fc1ccc(-c2nnsc2Sc2ccccn2)cc1,-,-,-,-,-
O=C1CCC(C(=O)NCc2ccc3c(c2)OCO3)N1 (stereo not drawn),-,-,-,-,-
SMILES,HT1080-NT tox,DT40 TDP1 no CPT,DT40 TDP1 CPT,IL-1B inflam inh,HT1080 IDH1KD tx
CCCCOc1ccc(C(=O)N2CCCCCC2)cc1,-,-,-,-,-
CCOc1ccc(NC(=O)CN2CCN(Cc3c(F)cccc3F)CC2)cc1,-,-,-,-,-
COC(=O)/C=C/C(=O)Nc1cccc(C(F)(F)F)c1,-,15µM,9.2µM,-104,-
O=C(NCCc1ccccc1)C1Cc2c(-c3ccccc3Oc3ccccc3)ccnc2O1 (stereo not drawn),?,?,16µM,-,?
CC(=O)C1=C(O)C(=O)N(Cc2ccccc2)C1c1cccc([N+](=O)[O-])c1 (stereo not drawn),-,-,-,-,-
CCn1cnc2cc(NCc3ccc(C)cc3)ccc21,-,-,-,-57,-
Nc1ccc(C#Cc2c(-c3ccsc3)oc3ccc(N4CCOCC4)cc23)cc1,-,?,?,-,?
Cc1ccc(C)c(C(=O)COc2ccccc2[N+](=O)[O-])c1,-,10µM,5.2µM,-51,?
N#Cc1ccc(C(=O)NCC(c2ccco2)N2CCCC2)cc1 (stereo not drawn),-,-,-,-,-
CS(=O)(=O)N1N=C(c2cccs2)CC1c1ccco1 (stereo not drawn),-,?,?,-,-
CCCCN(CC)S(=O)(=O)N1CCC(C(=O)NCc2ccc(F)cc2)CC1,-,?,-,-,-
Cc1cc(C)nc(Nc2nc3ccccc3[nH]2)n1,-,-,-,-,-
O=C(NCCN1CCC(n2c(=O)[nH]c3ccccc32)CC1)c1ccncc1,-,-,-,-,-
COc1ccc(N2CCN(c3nc(-c4cccs4)nc4ccccc34)CC2)cc1,-,23µM,?,-,-
Cc1cccc2nc(-c3cccc(NS(=O)(=O)c4ccccc4)c3)cn12,.,23µM,?,.,.
Cc1nc2cccnc2n1-c1cccc(C(=O)NCc2cccc(Cl)c2)c1,.,18µM,21µM,.,.
CC(=O)Nc1ccc(S(=O)(=O)NCCCCNS(=O)(=O)c2ccc(NC(C)=O)cc2)cc1,-,-,-,-,-
Clc1ccc(N2CCN(c3cnc4ccccc4n3)CC2)cc1,-,?,23µM,-,-
O=C1c2ccccc2[C@@H]2Cc3csc[n+]3[C@H]12,-,5.2µM,3.7µM,?,-
CCOC(=O)CSc1nc2cc3c(cc2c(=O)n1CCCCCC(=O)NCc1ccc(OC)cc1)OCO3,.,?,-,.,.
CN(Cc1ccccc1N1CCCC1)C(=O)c1cc2cc(Cl)ccc2o1,-[9.24 µM],-,11.6µM,-,-
NC(=Nc1nc(-c2ccccn2)cc2ccccc12)c1ccccn1,-,0.018µM,0.015µM,-,?
CCn1c(SCC(=O)N/N=C/c2ccc(OC)c(OC)c2)nc2ccccc21,-,?,?,-,-
